The values below come from the supplement of paper PMC10338343.

± gives the standard deviation. The full ranking holds about 6,200 sequences; the median of “pre-steady-state target cleavage rate” is about 0.29, and the highest 2% start at about 2. What follows is part of a selection rich in the highest values, with near analogues and random picks from the rest. A value given as a limit tells only on which side of the number the result lay.

For the experiment, the system named is MIWI (PIWIL1) piRISC loaded with piRNA #1 (30 nt). In words: pre-steady-state target cleavage rate (min^-1); MIWI and MILI are mouse PIWI proteins and EfPiwi is from a freshwater sponge; tags in brackets are library labels; higher = faster piRNA-guided slicing of the target. Conditions: guide: piRNA #1 5'p-UGAGGUAGUAGGUUGUAUAGUAUCCAGAGG; auxiliary factor: 500 nM mouse GTSF1. Here is the method: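 Cleave-'n-Seq: a library of target RNAs (target site embedded in constant flanks, ACAGCATTCCGCGTTAGTGATATCCG... 5' flank; DNA-blocked outside the site) at 0.1 nM was incubated with 1 nM active mouse MILI or MIWI piRISC (synthetic 5'-monophosphorylated piRNA guide) with or without 500 nM mouse GTSF1 at 33 °C for 1 min to 16 h. Uncleaved targets were sequenced and normalised to non-target controls, and the pooled three trials were fitted to a burst-and-steady-state model to give the pre-steady-state cleavage rate (min^-1; k3 is constrained to at most 1e-4). Sequence is the target site only; target names encode pairing extent (gX:gY) and contiguous / 1-mismatch / 2-mismatch / bulge geometry. Fits with R² ≤ 0 are excluded.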
As for CCUCUGGAUACUAUACUACCUACUACCACA, the “pre-steady-state target cleavage rate” value was determined as 1.68 ± 0.12.
In the case of GGAGACCUAACUAUACAACAUACUACCUCA it was 0.303 ± 0.036.
GGUCUGGAUACAAUACUACCUACUACCUCA: the “pre-steady-state target cleavage rate” value is 1.09 ± 0.092.
With CCUCUGGAUACUAUACAACCUACUACUCUCA, the “pre-steady-state target cleavage rate” value was 2.32 ± 0.16.
With GGAGUGCAUACUAUACAACCUACUACCUGA the figure was 0.513 ± 0.077.
With GGAGUGCAUACAAUACAACCUACUACCUCA the figure was 1.11 ± 0.092; with CCAGUGGAUACUAUACAACCUACUACCUCA, 2.01 ± 0.11.
With GCUCUCGAUACUAUACAACCUACUACCUCA the figure was 1.86 ± 0.11; with GCUCUGGAUAUAUACAACCUACUACCUCA, 1.62 ± 0.086; with CCUCUGGAUAUAUACAACCUACUACCUCA, 1.9 ± 0.12.
Regarding GGAGACCUAACUAUACUAGCUACUACCUCA, the “pre-steady-state target cleavage rate” value is 0.0132 ± 0.006.
In the case of CCUCUGCAUUCUAUACAACCUACUACCUCA it was 2.13 ± 0.13; in that of GGACCUGGAUACUAUACAACCUACUACCUCA, 1.96 ± 0.14; in that of GCUCUCCUUACUAUACAACCUACUACCUCA, 1.85 ± 0.12.
In the case of GCUCUCGAUACUAUACAACCUACUACGUCA it was 1.24 ± 0.079; in that of GCUCACCAUACUAUACAACCUACUACCUCA, 1.87 ± 0.13.
With GCUCUCGAUACUUUACAACCUACUACCUCA the figure was 1.69 ± 0.11; with GGAGAGGAUACUAUACAACCUACCUACCUCA, 1.05 ± 0.059; with GCCUCUGGAUACUAUACAACCUACUACCUCA, 1.89 ± 0.12.
For the sequence GGAGUGGAUUCUAUACAACCUACUACGUCA, the “pre-steady-state target cleavage rate” value is 0.522 ± 0.048.
For the sequence GGAGACCUAACAAUACAACCUACUACCUGA, the “pre-steady-state target cleavage rate” value amounted to 0.00542 ± 0.0049.
With GGUUUGGAUACUAUACAACCUACUACCUCA the figure was 1.81 ± 0.084.
With CCUCUGGAUACUAUAGAACCUACUACCACA the figure was 0.372 ± 0.042; with GGUCACGAUACUAUACAACCUACUACCUCA, 1.89 ± 0.12.
In the case of GCUUCUGGAUACUAUACAACCUACUACCUCA it was 1.94 ± 0.091; in that of GCUCUGGAUACUAUUCAACCUACUACCUCA, 1.87 ± 0.11.
For GGAGAGGAUACAAUACAACCUACUACCUCA, the “pre-steady-state target cleavage rate” value came to 1.18 ± 0.063.
With GGAGAGGAUACUAUACAACCUACCACCUCA the figure was 0.849 ± 0.049; with GGUCUGCAUACUUUACAACCUACUACCUCA, 1.48 ± 0.12.
With GGAGAGGAUACUAUAGAACCUACUUCCUCA the figure was 0.00722 ± 0.0046.
In the case of GGUCUGGUACUAUACAACCUACUACCUCA it was 1.73 ± 0.11; in that of GCUCUGGAUAGUAUUCAACCUACUACCUCA, 0.849 ± 0.044.
Turning to GCUCUGGAUACUAUACAACCUACUAUCUCA, the “pre-steady-state target cleavage rate” value amounted to 2.32 ± 0.24.
Take GCUCUGGAUACUAUACAAGCUACUAGCUCA: the “pre-steady-state target cleavage rate” value was 0.745 ± 0.073.
With GGUCUGGAAACUAUACAACCUAGUACCUCA the figure was 0.484 ± 0.077; with “GGAGACGAUACUAUACAACCUACUACCUCC [g2:g24:cont:t1C]”, 1.5 ± 0.075; with GCUCUGGAUACUAUACAACCUACUAUCCUCA, 1.51 ± 0.11.
Regarding GGACUCGAUACUAUACAACCUACUACCACA, the “pre-steady-state target cleavage rate” value was found to be 0.579 ± 0.063.
With CCUGUGGUUACUAUACAACCUACUACCUCA the figure was 1.17 ± 0.058.
In the case of “GGUCUGGAUACUAUACAACCUACUACCUCU [g2:g28:cont:t1U]” it was 1.59 ± 0.11; in that of “CCUCUGGAUACUAUACAACCUACUACCUCU [g2:g30:cont:t1U]”, 2.36 ± 0.14; in that of “GCUCUGGAUACUAUACAACCUACUACCUCC [g2:g29:cont:t1C]”, 2 ± 0.13.
With GGUCUGCAUACAAUACAACCUACUACCUCA the figure was 1.45 ± 0.11.
On to GGAGACCUAACUAUACUACCUUCUACCUCA, for which the “pre-steady-state target cleavage rate” value came to 0.00903 ± 0.0034.
As for GGAGACGAUACUAUACAUGCUACUACCUCA, the “pre-steady-state target cleavage rate” value is 0.755 ± 0.037.
In the case of “GGAGACCAUACUAUACAACCUACUACCUCU [g2:g23:cont:t1U]” it was 1.7 ± 0.11.
GGAGUGGAUACUAUACAACCUACUAACCUCA: the “pre-steady-state target cleavage rate” value turned out to be 0.901 ± 0.053.
With GGAGACCUUAGUAUACAACCUACAACCUCA the figure was 0.0975 ± 0.018; with GGAGACCUAUGUAUACCACCUACUACCUCA, 0.0149 ± 0.0026.
With CCUCUGGUUACUAUUCAACCUACUACCUCA the figure was 2.15 ± 0.14.
With CCUCUGCAUACUUUACAACCUACUACCUCA the figure was 2.13 ± 0.15; with GGAGAGGAUACUUUAGAACCUACUACCUCA, 0.919 ± 0.051.
Take CCUCUGGAUAUUAUACAACCUACUACCUCA: the “pre-steady-state target cleavage rate” value turned out to be 2.15 ± 0.12.
With CCACUGGAAACUAUACAACCUACUACCUCA the figure was 2.06 ± 0.11; with CCUCUGGAUACUAUCCAACCUACUACCUCA, 2.1 ± 0.14.
In the case of GCUCUGGAUACUAUACAACCUACUACCUA it was 1.37 ± 0.1; in that of GGAGACCAUACUAUUCAACCUACUACCUGA, 0.64 ± 0.075; in that of GGUCGUGGAUACUAUACAACCUACUACCUCA, 1.72 ± 0.093.
For GGACAGGUUACUAUACAACCUACUACCUCA, the “pre-steady-state target cleavage rate” value came out at 1.9 ± 0.14.
With “GGAGACCUAUGAUAACAACCUACAUGGAGA [g8:g16:cont:t1A]” the figure was < 0.0001.
In the case of GCUCAGGAUACUAUACAACCUACUACCUCA it was 1.85 ± 0.11; in that of GGAGACCUAUGAUAAGUACCUACUACCUCA, < 0.0001.
With GGUCUGGAUAGUAUACAACGUACUACCUCA the figure was 0.319 ± 0.047; with GCUCUCGAUACUAUACAACCUACUACCUGA, 1.07 ± 0.11; with GGACUCGAUACAAUACAACCUACUACCUCA, 1.46 ± 0.095.
For GCCUGGAUACUAUACAACCUACUACCUCA, the “pre-steady-state target cleavage rate” value is 1.87 ± 0.11.
In the case of CCUCUGGUUACUAUACAACCUACUAGCUCA it was 0.705 ± 0.055; in that of GGAGUGGAUACUAUACAACGUACUAGCUCA, 0.0857 ± 0.017; in that of GGUCUGGAUACUAUACAACCUACUUACCUCA, 1.23 ± 0.084.
In the case of GGUCUAGAUACUAUACAACCUACUACCUCA it was 1.81 ± 0.11.
With GCUCUGUGAUACUAUACAACCUACUACCUCA the figure was 1.81 ± 0.11.
As for GGACUGGAUACUAUACAACCUACCUACCUCA, the “pre-steady-state target cleavage rate” value came out at 1.06 ± 0.094.
In the case of GGAGUCGAUACUAUACAACCUACUACCUCA it was 1.47 ± 0.091.
Take CCUCUGGAUACUAAACUACCUACUACCUCA: the “pre-steady-state target cleavage rate” value is 1.24 ± 0.098.
Regarding CCUCGUGGAUACUAUACAACCUACUACCUCA, the “pre-steady-state target cleavage rate” value worked out at 2.17 ± 0.16.
In the case of CCACUGGUUACUAUACAACCUACUACCUCA it was 2.28 ± 0.14; in that of GCAUCUGGAUACUAUACAACCUACUACCUCA, 1.82 ± 0.087.
With CCUCUGCAUACUAUACAACCUACUACCACA the figure was 2.37 ± 0.19; with GCUCUGGAUACUAUACUAACCUACUACCUCA, 0.00667 ± 0.0041; with GGUCUCGAUACAAUACAACCUACUACCUCA, 1.77 ± 0.12.
With GGAGACCUUAGUAUACUACCUACUACCUCA the figure was 0.0222 ± 0.0051; with CCUGUGGAUACUAUACAACCUACUACCUCA, 1.86 ± 0.11.
As for GGUCUGGAUACUAUACAACCUACUACCUCCA, the “pre-steady-state target cleavage rate” value is 2.06 ± 0.12.
In the case of GGAGACCAUACUUUACAACCUACUACCUCA it was 1.3 ± 0.087.
With GGUCUGGAUACAUACAACCUACUACCUCA the figure was 1.44 ± 0.11; with GGAGAGGAAACAAUACAACCUACUACCUCA, 0.95 ± 0.079.
In the case of CCUCUGGAUACUAUUCAACCUACUACCACA it was 2.19 ± 0.18; in that of GGUCCUGGAUACUAUACAACCUACUACCUCA, 1.97 ± 0.099; in that of GGAGACCUUACAAUAGAACCUACUACCUCA, 0.167 ± 0.022.
GGACUGGAAACUAUAGAACCUACUACCUCA: the “pre-steady-state target cleavage rate” value worked out at 1.13 ± 0.08.
